# Reference: PMC7862700, “An all-to-all approach to the identification of sequence-specific readers for epigenetic DNA modifications on cytosine”
# What was measured:
# Assay in all cases: DAPPL (digital affinity profiling via proximity ligation, sequencing); 10 mM Tris-HCl pH 7.5, 50 mM NaCl, 1 mM DTT, 4% glycerol, room temperature, 30 min; GST-TFs on glutathione beads, 16-mer random dsDNA library, 0.1% formaldehyde crosslink after washing; high values mean tight binding
# Settings in all cases: protein: recombinant; tags: N-terminal GST; dsDNA, one strand shown
# GABPA = target: T1, GABPA (Homo sapiens, UniProt Q06546 1-454)
# T1 sequence: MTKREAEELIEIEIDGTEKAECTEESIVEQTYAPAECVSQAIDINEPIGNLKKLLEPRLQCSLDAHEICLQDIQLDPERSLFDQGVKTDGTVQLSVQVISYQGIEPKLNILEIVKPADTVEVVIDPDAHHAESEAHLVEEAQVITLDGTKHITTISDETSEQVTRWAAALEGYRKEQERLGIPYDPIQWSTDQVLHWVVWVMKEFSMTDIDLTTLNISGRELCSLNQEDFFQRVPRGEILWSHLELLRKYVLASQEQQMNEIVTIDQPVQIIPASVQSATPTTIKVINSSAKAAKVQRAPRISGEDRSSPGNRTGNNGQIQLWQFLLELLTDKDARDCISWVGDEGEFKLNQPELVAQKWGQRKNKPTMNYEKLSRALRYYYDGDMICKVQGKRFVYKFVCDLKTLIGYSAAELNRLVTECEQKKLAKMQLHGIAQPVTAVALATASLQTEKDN
# Summary of the method: (§1)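 Binding signal is each hexamer's read frequency for a factor divided by its frequency in the tag-only sample. The factors were GST-fused human transcription factors from yeast, captured on glutathione beads, DNA-barcoded and pooled with that sample. Pools were incubated with 200 nmole of a random double-stranded 16-mer DNA library in Tris/NaCl/DTT/glycerol buffer at room temperature for 30 min, then washed, crosslinked with 0.1% formaldehyde, proximity-ligated with BsaI/T4 ligase (1 h, 37 °C), PCR-amplified and sequenced on an Illumina NextSeq500.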
# SPIB = SPIB (Homo sapiens, UniProt Q01892 1-262)
# Summary of the method: as §1
# ETV5 = ETV5 (Homo sapiens, UniProt P41161 1-510)
# Summary of the method: as §1
# ELF4 = ELF4 (Homo sapiens, UniProt Q99607 1-663)
# Summary of the method: as §1
# ELK4 = target: T2, ELK4 (Homo sapiens, UniProt P28324-2 1-405)
# T2 sequence: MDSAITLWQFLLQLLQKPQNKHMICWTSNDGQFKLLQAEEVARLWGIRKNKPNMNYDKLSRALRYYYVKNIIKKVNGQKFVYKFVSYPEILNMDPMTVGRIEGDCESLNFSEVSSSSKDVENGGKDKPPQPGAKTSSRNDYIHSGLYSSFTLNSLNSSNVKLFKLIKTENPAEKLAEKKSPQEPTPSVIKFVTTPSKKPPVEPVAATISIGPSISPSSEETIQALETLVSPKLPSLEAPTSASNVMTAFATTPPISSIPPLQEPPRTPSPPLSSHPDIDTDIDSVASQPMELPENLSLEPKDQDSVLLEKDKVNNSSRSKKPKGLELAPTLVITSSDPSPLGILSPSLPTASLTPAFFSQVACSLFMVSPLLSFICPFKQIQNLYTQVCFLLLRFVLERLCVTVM
# Summary of the method: as §1
# ETV2 = target: T3, ETV2 (Homo sapiens, UniProt O00321 1-342)
# T3 sequence: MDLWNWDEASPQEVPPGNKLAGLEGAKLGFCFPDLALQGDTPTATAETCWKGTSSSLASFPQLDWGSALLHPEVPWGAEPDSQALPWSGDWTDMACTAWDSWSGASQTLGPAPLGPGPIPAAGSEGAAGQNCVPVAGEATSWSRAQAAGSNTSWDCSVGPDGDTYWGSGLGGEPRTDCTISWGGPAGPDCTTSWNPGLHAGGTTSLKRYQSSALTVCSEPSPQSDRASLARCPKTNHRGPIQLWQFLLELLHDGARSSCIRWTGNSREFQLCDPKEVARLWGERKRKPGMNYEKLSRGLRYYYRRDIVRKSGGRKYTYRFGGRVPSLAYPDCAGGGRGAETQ
# Summary of the method: as §1
# ETV3L = target: T4, ETV3L (Homo sapiens, UniProt Q6ZN32 1-361)
# T4 sequence: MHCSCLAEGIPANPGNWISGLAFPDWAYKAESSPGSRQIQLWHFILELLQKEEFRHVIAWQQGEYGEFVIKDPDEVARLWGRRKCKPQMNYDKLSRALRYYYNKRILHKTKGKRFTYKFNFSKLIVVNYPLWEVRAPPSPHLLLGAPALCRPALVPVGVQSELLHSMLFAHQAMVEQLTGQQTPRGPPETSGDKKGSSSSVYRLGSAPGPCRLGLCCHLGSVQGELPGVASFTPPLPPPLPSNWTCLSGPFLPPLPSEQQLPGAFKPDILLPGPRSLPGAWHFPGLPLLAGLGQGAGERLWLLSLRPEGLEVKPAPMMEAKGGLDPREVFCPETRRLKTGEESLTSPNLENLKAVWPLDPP
# Summary of the method: as §1
# ETV7 = target: T5, ETV7 (Homo sapiens, UniProt Q9Y603 1-341)
# T5 sequence: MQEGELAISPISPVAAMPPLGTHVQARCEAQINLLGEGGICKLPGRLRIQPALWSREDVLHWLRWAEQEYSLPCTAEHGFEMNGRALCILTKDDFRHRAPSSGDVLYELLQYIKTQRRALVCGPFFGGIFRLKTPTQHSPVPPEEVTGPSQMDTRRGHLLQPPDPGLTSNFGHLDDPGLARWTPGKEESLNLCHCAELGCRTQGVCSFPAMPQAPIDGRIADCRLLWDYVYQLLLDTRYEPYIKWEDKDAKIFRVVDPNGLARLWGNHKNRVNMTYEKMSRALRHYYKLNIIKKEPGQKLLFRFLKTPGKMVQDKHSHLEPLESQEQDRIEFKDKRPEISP
# Summary of the method: as §1
# ETV6 = ETV6 (Homo sapiens, UniProt P41212 1-452)
# Summary of the method: as §1
# Sequence of ETV5 (P41161 whole entry): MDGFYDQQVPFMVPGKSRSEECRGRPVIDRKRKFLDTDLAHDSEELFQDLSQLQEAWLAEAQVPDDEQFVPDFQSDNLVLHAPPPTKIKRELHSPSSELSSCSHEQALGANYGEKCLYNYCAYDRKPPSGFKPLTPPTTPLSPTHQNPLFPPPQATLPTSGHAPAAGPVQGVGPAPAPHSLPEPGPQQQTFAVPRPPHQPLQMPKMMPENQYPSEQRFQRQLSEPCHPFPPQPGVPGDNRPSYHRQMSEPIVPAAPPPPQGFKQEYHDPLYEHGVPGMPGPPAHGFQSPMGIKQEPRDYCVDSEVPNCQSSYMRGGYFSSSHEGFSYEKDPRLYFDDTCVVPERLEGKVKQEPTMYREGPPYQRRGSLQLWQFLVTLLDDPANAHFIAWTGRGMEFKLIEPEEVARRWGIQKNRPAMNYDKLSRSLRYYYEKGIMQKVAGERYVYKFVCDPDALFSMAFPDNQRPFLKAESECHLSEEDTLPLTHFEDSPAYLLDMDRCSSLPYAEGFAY
# Sequence of ELF4 (Q99607 whole entry): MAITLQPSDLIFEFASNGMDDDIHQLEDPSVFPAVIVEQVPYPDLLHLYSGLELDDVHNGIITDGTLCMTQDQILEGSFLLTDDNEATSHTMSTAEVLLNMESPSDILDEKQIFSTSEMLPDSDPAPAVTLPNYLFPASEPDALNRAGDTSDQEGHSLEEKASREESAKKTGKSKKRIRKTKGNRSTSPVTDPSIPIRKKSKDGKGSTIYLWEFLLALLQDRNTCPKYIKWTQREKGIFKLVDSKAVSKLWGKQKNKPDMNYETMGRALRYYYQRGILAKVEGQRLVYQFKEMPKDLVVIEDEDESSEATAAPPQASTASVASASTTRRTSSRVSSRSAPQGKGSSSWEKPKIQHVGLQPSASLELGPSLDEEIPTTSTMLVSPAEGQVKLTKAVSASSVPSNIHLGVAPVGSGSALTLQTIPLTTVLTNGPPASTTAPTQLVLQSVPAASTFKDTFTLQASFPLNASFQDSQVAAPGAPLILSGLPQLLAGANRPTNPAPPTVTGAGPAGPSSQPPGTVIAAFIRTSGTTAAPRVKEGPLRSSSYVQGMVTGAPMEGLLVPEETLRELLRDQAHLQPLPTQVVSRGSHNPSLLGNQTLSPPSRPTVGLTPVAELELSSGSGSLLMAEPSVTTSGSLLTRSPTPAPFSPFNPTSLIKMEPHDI
# Sequence of ETV6 (P41212 whole entry): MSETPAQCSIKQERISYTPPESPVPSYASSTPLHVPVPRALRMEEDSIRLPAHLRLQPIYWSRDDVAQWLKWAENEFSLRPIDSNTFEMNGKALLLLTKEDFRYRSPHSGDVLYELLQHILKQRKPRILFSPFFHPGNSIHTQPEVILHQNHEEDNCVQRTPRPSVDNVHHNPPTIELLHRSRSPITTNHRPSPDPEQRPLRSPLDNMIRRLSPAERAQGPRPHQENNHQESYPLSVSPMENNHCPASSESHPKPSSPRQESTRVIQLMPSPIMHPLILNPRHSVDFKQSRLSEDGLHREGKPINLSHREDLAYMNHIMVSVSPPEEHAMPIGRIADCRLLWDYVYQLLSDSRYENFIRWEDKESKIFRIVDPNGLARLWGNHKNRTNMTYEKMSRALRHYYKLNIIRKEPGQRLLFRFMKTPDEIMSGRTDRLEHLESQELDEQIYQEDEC
# Sequence of SPIB (Q01892 whole entry): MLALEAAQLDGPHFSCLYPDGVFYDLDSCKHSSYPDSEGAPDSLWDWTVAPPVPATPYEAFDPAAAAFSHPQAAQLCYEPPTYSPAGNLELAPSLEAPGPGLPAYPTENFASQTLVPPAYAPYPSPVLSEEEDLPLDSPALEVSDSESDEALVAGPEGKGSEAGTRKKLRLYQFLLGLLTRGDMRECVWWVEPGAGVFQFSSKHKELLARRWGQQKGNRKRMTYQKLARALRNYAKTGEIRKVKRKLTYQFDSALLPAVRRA
sequence,measurement,setting,value
CGCGTA,binding signal,GABPA,"1.01 fold enrichment (6-mer frequency, TF over GST control)"
same,binding signal,SPIB,"1.05 fold enrichment (6-mer frequency, TF over GST control)"
same,binding signal,ETV5,"1 fold enrichment (6-mer frequency, TF over GST control)"
same,binding signal,ELF4,"1.08 fold enrichment (6-mer frequency, TF over GST control)"
same,binding signal,ELK4,"1.07 fold enrichment (6-mer frequency, TF over GST control)"
same,binding signal,ETV2,"1.03 fold enrichment (6-mer frequency, TF over GST control)"
same,binding signal,ETV3L,"1.01 fold enrichment (6-mer frequency, TF over GST control)"
same,binding signal,ETV7,"1.07 fold enrichment (6-mer frequency, TF over GST control)"
same,binding signal,ETV6,"1.01 fold enrichment (6-mer frequency, TF over GST control)"
